# A selection follows.
# aSyn UTR act = Activators via SNCA 5'UTR binding, MLPCN. AID 1814, 2009. activity score, % (tested at 7.5 µM), hits read low. alpha-synuclein 5'UTR reporter, activators screen. 300,000 compounds, 7.1% hits; in the data active = activity score below about -60%
# Hits are given with their value; n = inactive.
SMILES,aSyn UTR act
O=C(Nc1cccnc1)c1sc2cccc(F)c2c1Cl,-166
Cc1cc(/C=C2\SC(N)=NC2=O)c(C)n1-c1ccc(F)cc1,-62
Cc1ccc(CNc2ccc3c(c2)ncn3C)cc1,-169.7
CCOC(=O)c1sc2nccc(N(C)C)c2c1N=CNOCc1ccccc1,-91.9
O=C(Cc1cccs1)N/N=C/C=C/c1ccccc1,-70
Clc1ccc(-c2nc(C3CCCCC3)no2)cc1,-159.9
O=c1c2ccccc2ncn1-c1ccc2c(c1)OCCO2,-111
CC(=O)c1cnc2nc(SCc3ccccc3)nn2c1C,-156.9
O=C(NCCc1cccs1)c1cccs1,-147
Cc1ccc(NC(=O)c2cc(C)n(-c3cccc(C)c3)c2C)cc1,-62
Cc1ccc(NC(=O)c2ccc(CSc3nnnn3C)cc2)cc1,-165.1
Cc1ccccc1C(=O)O/N=C/c1c(N2CCOCC2)n(C)c2ccccc12,n
COc1ccc(-n2nnnc2-c2cccc(OC)c2)cc1,n
CCN(CC)c1ccc(NC(=O)c2cncc(Br)c2)cc1,-279
COc1ccc(OCc2cc(C(=O)N(C)C(C)c3ccon3)no2)c(Cl)c1 (stereo unspecified),-115
Cn1cnnc1SCC(=O)Nc1ccc2nc(SCc3ccccc3F)sc2c1,-163
CCN(CC)c1ccc(NC(=S)NC(=O)C2CCC2)cc1,-63.6
Cc1ccc(-n2nc3c(n2)/C(=N/O)CC/C3=N\O)cc1,-89
Oc1c(N=Nc2ccccn2)ccc2ccccc12,n
CCOc1cc(-c2ccccc2)nc(N)n1,-112.4
Cc1ccc2oc(-c3ccco3)nc2c1,-137
COc1ccccc1C(=O)NNC(=S)Nc1ccccc1,-107.1
COc1ccc(NC(=O)Nc2cccs2)cc1OC,-82
Cc1csc(SCC(=O)Nc2nc(-c3ccccc3)cs2)n1,-80
CC(=O)Nc1ccc(Nc2c3c4c(cccc4n(C)c2=O)C(=O)c2ccccc2-3)cc1,n
SMILES,aSyn UTR act
O=S(=O)(C/C(=C/CO)S(=O)(=O)c1ccccc1)c1ccccc1,-70.8
COc1ccc(C(=O)NC(=O)Nc2cc(C)ccn2)cc1,n
CCOC(=O)C1=C(COc2ccc(C)cc2)NC(=O)NC1c1cc(C)ccc1C (stereo unspecified),-86.1
COc1ccc(-n2nc3c(N4CCC(C(=O)NCc5cccc(C)c5)CC4)nnc(C)c3c2C)cc1,n
O=C(NC1CCCCC1)c1cc(-c2ccc(F)cc2)on1,-156
COc1ccc(C=C2c3ccccc3C(=O)c3ccccc32)c(OC)c1,n
CC(C)(C)c1ccc(OCc2ccc(C(=O)N3CCOCC3)o2)cc1,-119.3
O=C(Nc1nc2ccc(F)cc2s1)C1CCN(S(=O)(=O)c2cc([N+](=O)[O-])ccc2Cl)CC1,-197
CC(C)c1ccc(N(CC(=O)NCCSC(C)(C)C)S(C)(=O)=O)cc1,-83
COc1ccc2c(c1)Cc1sc(NC(=O)c3ccccc3)nc1-2,-223
CC(C)(C)n1nc(-c2ccc(F)cc2)c2c(N)ncnc21,n
CC(CC(=O)Nc1nc2ccccc2[nH]1)c1ccccc1 (stereo unspecified),-189
Cc1cccc(/C(N)=N/OC(=O)N2c3ccccc3Sc3ccccc32)c1,-70.4
Cc1csc2nc(NC(=O)c3ccccc3)sc(=O)c12,-96.7
CC(=O)c1cccc(NC(=O)Nc2ccccc2)c1,-95.8
COc1ccc(NC(=O)c2ccc3c(c2)N(C)CCS3)cc1,-148
Cc1cccnc1NC(=O)c1ccc(OCc2c(C)noc2C)cc1,-81
c1ccc(OCCOc2cccc3cccnc23)cc1,-94
COc1ccc(/C=C/c2ccc3cccc(O)c3n2)c(OC)c1OC,-92
COc1ccc(-c2cn3cc(C)ccc3n2)cc1F,n
O=C(N/C(=C/c1cccc(Br)c1)c1nc(=S)[nH][nH]1)c1ccccc1,-77
COc1ccc(C(=O)O/N=C(\N)c2cccc(C)c2)cc1OC,-165
O=C(N/N=C/c1ccc(N2CCOCC2)s1)c1ccccc1Cl,-116.0
C=CCn1c(O)c(N=NC(=S)Nc2ccc(OC)cc2)c2ccccc21,n
Cc1ccc(C(=O)NC(C#N)=C(Cl)Cl)cc1,-191
SMILES,aSyn UTR act
O=C(O)c1cc(N/N=C/C=C/c2ccccc2)ccc1Cl,-179
Cc1ccc(C2=NN3C(C2)c2ccccc2OC32C(=O)Nc3ccccc32)cc1 (stereo unspecified),-148
O=c1c(-c2ccc(F)cc2)coc2c3c(ccc12)OCCO3,-128.0
N/C(=N\OC(=O)c1ccc(Cl)cc1[N+](=O)[O-])c1ccccn1,-165
COC(=O)c1ccc2c(=O)n3c(nc2c1)SCC(c1ccccc1)=N3,-112
N#Cc1cc2c(nc1SCC(=O)Nc1sc3c(c1C#N)CCC3)CCCCC2,-122
Cc1ccn(-c2ccc(NC(=O)c3cccs3)cc2)n1,-63.0
CC(C)CC(=O)Nc1nnc(-c2ccco2)s1,-151
Cc1ccc(N2CN=C3SCC(=O)N3C2)cc1C,-121
O=C(Nc1ccc(F)cc1F)N1CCCCCC1,-86.5
CC1CC1c1ccc(/C=C(\C#N)C(=O)Nc2cccc(Cl)c2Cl)o1 (stereo unspecified),-111
Fc1ccc(N2CCN(c3cnc4ccccc4n3)CC2)cc1,-251
Cc1nn2c3c(cnc2c1-c1ccccc1)C(=O)CCC3,-90
CCN1/C(=C2/SC(=S)N(C)C2=O)C=Cc2cc(C)ccc21,-68
CC(C)(C)c1ccc(/C=C/C(=O)Nc2nncs2)cc1,-87.9
Cc1cc(NCCCn2ccnc2)n2ncc(-c3ccc(Cl)cc3)c2n1,n
Cc1cc2ccccn2c1C(=O)c1ccc([N+](=O)[O-])o1,-147.3
Cc1cc(N2CCN(c3ccc([N+](=O)[O-])c4cccnc34)CC2)c2ccccc2n1,n
CCc1ccc(OCC(=O)NCc2ccco2)c(Br)c1,-69.9
CCN1CCN(c2cc(C)c3cc(NC(=S)N4CCCCC4)ccc3n2)CC1,-85.3
Cc1[nH]c2ccccc2c(=O)c1C(=O)/C=C/c1ccccc1,-281
CCCC(=O)N=C1SC2CS(=O)(=O)CC2N1c1ccc(-c2nc3ccc(C)cc3s2)cc1 (stereo unspecified),-132.2
COc1ccccc1Nc1nc(-c2sc(NC(=O)c3cccc(Cl)c3)nc2C)cs1,-86
O=C(Nc1ccccc1)Nc1ccc(Cl)nc1Cl,-93
O=C(CSc1nncs1)Nc1ccc2c(c1)OCCO2,-102
SMILES,aSyn UTR act
COc1cc(/C=N/NC(=O)c2nnn(-c3nonc3N)c2C(C)C)ccc1OCc1ccc(F)cc1,-143.1
Cc1cccc(NC(=O)CSc2nccn2Cc2ccco2)c1,-88.9
CCOc1ccc(CNc2ccc3c(c2)ncn3C(C)(C)C)cc1,-84
Cc1cccc(C)c1OCC(=O)Nc1ccc2c(c1)OCCO2,-158
CN(C)/C=N/c1nc2ccc3c(c2s1)CCCC3,-138
COc1ccc(NC(=O)Nc2ncccc2C)cc1,-157
C/C(CC(=O)Nc1ccc(Cl)c(C(F)(F)F)c1)=N\NC(=O)c1ccccc1O,-82
CCOc1ccc(OCc2ccc(C(=O)O)o2)cc1,-87
CC(C)c1ccc(Nc2nnc(SCC(=O)Nc3ncc(S(=O)(=O)c4ccc([N+](=O)[O-])cc4)s3)s2)cc1,-66.5
N/C(=N\OC(=O)c1ccc(F)cc1)c1cccc([N+](=O)[O-])c1,-110
O=C(CC(SCCO)c1ccc2c(c1)OCO2)c1cccs1 (stereo unspecified),-193
CCc1ccc(C2CC(c3ccco3)=NN2S(C)(=O)=O)cc1 (stereo unspecified),-88.5
CCOC(=O)c1c(NC(=O)CSc2cccc[n+]2[O-])sc(C(=O)Nc2ccccc2)c1C,-105
COc1cc(/C=C2\COC/C(=C\c3cc(OC)c(OC)c(OC)c3)C2=O)cc(OC)c1OC,n
CCOC(=O)c1cccc(OS(=O)(=O)Cc2ccccc2)c1,-63
S=c1[nH]c(-c2ccccc2)cn1/N=C/c1ccccc1Br,-83.1
O=C(C1CC(c2ccc(F)cc2)=NO1)N1CCCCC1 (stereo unspecified),-141.2
c1ccc(-c2cn(CC3CCCCC3)nn2)cc1,-200
COCCc1nc2ccc(C(=O)N(C)Cc3cccc(-n4cccn4)c3)cc2o1,-74.7
OCCN1CCN(CCCN2c3ccccc3Sc3ccc(C(F)(F)F)cc32)CC1,-65

# Bioassay records (PubChem)
